What was measured:
Test in all cases: log2 ratio of Biotin-Ahx-Ub-VS probe labelling (fragment/DMSO); higher = less target engagement (more negative = stronger competition), active = hit call of the paper (q ≤ 0.05, log2 ratio ≤ -1)
Details in all cases: compound concentration: 200 uM; treatment time: 3 h
[1] = biological target: USP34 (UniProt Q70CQ2)
Summary of the method: (§1)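 The table lists average log2 ratios of fragment over vehicle, from an unpaired t-test on global-median-normalised Spectronaut label-free quantities. Proteins with ≥2 unique peptides were used. Samples were HEK293T lysate (495 µg) treated in triplicate with fragment at 200 µM or vehicle for 3 h, then with Biotin-Ahx-Ub-VS (0.5 µM final) for 1 h, with labelled DUBs NeutrAvidin-enriched and run by diaPASEF LC-MS/MS.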

[2] = biological target: T1, USP36 (UniProt Q9P275)
T1 sequence (whole entry): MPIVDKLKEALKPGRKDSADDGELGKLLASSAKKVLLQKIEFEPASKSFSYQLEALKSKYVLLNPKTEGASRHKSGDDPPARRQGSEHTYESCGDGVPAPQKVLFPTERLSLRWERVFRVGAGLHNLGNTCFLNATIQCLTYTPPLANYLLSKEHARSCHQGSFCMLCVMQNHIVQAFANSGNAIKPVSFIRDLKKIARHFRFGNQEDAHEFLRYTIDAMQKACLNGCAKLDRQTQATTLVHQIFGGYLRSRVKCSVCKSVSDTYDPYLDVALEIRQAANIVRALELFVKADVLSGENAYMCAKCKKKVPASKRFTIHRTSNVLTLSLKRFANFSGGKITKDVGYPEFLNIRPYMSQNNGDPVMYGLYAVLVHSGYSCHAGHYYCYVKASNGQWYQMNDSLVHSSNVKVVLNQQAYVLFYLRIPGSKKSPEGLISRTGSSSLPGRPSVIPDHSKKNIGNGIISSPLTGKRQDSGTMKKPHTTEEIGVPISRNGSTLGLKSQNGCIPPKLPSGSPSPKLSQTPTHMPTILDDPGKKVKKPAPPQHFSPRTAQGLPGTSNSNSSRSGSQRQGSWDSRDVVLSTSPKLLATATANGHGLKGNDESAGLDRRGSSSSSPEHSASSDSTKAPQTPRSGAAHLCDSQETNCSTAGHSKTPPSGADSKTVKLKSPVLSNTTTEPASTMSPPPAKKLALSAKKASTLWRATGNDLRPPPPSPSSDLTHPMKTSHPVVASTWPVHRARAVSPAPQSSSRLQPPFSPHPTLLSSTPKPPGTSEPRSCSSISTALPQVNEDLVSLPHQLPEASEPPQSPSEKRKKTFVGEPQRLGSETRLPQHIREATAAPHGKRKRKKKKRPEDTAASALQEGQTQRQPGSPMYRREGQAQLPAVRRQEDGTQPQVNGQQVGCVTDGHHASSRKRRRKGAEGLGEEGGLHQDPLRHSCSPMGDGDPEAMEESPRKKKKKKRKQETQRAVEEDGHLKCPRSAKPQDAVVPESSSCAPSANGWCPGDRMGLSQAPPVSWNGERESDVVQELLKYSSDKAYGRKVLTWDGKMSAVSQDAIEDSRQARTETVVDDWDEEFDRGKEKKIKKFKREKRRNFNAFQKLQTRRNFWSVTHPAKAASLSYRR
Summary of the method: as §1

[3] = biological target: T2, USP38 (UniProt Q8NB14)
T2 sequence (whole entry): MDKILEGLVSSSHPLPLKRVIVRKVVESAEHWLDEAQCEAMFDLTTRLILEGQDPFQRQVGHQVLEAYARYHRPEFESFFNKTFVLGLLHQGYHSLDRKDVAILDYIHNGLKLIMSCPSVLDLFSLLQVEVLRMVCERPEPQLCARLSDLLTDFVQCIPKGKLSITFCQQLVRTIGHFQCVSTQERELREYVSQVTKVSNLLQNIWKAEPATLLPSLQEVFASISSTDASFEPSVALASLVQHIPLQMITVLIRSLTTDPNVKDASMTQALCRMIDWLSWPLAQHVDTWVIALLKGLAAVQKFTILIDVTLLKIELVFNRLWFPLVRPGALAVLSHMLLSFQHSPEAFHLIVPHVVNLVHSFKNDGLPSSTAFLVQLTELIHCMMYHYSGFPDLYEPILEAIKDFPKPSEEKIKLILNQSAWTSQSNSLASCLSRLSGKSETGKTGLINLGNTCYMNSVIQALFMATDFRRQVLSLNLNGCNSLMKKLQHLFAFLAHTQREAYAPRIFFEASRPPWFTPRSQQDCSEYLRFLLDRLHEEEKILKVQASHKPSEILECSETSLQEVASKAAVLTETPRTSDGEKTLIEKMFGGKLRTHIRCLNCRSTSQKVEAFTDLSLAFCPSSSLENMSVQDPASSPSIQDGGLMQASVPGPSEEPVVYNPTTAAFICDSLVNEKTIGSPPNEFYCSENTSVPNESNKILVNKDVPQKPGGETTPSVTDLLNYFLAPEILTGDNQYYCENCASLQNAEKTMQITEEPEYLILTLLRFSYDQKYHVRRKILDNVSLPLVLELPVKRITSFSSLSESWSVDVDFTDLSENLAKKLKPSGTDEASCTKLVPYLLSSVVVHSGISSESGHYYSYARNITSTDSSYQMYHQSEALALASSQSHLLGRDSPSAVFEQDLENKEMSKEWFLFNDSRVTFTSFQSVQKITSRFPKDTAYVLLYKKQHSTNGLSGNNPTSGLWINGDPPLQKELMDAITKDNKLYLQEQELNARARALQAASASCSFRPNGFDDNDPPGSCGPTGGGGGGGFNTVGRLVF
Summary of the method: as §1

[4] = biological target: T3, USP39 (UniProt Q53GS9)
T3 sequence (whole entry): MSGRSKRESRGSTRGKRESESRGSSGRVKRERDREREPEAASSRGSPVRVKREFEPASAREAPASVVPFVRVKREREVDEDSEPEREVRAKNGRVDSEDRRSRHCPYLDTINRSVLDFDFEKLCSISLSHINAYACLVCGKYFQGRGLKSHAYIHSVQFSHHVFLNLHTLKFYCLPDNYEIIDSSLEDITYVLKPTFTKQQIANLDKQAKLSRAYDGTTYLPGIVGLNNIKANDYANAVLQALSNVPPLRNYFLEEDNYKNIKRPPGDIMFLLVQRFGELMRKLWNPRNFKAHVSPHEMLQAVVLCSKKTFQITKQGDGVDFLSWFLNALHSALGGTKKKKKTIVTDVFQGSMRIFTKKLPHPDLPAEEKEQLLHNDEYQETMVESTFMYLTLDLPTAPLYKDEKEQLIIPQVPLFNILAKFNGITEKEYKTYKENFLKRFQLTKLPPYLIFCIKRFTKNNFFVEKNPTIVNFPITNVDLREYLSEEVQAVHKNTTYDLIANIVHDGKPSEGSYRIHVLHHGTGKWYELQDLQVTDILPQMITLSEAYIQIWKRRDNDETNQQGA
Summary of the method: as §1

[5] = biological target: T4, USP4 (UniProt Q13107)
T4 sequence (whole entry): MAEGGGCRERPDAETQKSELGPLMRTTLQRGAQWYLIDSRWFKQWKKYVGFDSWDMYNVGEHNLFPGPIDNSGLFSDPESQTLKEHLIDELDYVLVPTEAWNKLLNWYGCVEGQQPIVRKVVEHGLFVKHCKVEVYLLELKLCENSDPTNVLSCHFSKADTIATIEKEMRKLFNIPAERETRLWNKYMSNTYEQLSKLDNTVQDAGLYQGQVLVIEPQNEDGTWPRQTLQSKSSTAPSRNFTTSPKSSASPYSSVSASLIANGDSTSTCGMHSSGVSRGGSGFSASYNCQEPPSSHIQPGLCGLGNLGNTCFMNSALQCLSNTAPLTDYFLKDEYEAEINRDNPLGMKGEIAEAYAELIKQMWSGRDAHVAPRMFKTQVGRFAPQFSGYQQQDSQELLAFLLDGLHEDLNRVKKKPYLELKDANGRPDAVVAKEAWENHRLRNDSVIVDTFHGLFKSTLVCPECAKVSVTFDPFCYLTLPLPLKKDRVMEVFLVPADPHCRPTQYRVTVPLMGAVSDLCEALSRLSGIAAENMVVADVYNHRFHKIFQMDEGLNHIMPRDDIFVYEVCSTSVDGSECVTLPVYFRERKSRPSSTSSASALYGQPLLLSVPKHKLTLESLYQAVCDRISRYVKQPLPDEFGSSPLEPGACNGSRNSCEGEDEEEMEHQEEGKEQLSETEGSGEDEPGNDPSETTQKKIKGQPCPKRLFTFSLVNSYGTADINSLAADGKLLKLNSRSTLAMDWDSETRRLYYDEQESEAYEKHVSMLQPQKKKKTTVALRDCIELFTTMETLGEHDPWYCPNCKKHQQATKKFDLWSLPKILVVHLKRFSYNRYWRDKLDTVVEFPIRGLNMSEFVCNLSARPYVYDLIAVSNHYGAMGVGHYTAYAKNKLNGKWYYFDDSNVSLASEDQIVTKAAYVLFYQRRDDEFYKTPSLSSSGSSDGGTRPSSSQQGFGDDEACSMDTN
Summary of the method: as §1

Measured: log2 ratio of Biotin-Ahx-Ub-VS probe labelling

Chain of USP34 (Q70CQ2 whole entry, the tested form may be a part): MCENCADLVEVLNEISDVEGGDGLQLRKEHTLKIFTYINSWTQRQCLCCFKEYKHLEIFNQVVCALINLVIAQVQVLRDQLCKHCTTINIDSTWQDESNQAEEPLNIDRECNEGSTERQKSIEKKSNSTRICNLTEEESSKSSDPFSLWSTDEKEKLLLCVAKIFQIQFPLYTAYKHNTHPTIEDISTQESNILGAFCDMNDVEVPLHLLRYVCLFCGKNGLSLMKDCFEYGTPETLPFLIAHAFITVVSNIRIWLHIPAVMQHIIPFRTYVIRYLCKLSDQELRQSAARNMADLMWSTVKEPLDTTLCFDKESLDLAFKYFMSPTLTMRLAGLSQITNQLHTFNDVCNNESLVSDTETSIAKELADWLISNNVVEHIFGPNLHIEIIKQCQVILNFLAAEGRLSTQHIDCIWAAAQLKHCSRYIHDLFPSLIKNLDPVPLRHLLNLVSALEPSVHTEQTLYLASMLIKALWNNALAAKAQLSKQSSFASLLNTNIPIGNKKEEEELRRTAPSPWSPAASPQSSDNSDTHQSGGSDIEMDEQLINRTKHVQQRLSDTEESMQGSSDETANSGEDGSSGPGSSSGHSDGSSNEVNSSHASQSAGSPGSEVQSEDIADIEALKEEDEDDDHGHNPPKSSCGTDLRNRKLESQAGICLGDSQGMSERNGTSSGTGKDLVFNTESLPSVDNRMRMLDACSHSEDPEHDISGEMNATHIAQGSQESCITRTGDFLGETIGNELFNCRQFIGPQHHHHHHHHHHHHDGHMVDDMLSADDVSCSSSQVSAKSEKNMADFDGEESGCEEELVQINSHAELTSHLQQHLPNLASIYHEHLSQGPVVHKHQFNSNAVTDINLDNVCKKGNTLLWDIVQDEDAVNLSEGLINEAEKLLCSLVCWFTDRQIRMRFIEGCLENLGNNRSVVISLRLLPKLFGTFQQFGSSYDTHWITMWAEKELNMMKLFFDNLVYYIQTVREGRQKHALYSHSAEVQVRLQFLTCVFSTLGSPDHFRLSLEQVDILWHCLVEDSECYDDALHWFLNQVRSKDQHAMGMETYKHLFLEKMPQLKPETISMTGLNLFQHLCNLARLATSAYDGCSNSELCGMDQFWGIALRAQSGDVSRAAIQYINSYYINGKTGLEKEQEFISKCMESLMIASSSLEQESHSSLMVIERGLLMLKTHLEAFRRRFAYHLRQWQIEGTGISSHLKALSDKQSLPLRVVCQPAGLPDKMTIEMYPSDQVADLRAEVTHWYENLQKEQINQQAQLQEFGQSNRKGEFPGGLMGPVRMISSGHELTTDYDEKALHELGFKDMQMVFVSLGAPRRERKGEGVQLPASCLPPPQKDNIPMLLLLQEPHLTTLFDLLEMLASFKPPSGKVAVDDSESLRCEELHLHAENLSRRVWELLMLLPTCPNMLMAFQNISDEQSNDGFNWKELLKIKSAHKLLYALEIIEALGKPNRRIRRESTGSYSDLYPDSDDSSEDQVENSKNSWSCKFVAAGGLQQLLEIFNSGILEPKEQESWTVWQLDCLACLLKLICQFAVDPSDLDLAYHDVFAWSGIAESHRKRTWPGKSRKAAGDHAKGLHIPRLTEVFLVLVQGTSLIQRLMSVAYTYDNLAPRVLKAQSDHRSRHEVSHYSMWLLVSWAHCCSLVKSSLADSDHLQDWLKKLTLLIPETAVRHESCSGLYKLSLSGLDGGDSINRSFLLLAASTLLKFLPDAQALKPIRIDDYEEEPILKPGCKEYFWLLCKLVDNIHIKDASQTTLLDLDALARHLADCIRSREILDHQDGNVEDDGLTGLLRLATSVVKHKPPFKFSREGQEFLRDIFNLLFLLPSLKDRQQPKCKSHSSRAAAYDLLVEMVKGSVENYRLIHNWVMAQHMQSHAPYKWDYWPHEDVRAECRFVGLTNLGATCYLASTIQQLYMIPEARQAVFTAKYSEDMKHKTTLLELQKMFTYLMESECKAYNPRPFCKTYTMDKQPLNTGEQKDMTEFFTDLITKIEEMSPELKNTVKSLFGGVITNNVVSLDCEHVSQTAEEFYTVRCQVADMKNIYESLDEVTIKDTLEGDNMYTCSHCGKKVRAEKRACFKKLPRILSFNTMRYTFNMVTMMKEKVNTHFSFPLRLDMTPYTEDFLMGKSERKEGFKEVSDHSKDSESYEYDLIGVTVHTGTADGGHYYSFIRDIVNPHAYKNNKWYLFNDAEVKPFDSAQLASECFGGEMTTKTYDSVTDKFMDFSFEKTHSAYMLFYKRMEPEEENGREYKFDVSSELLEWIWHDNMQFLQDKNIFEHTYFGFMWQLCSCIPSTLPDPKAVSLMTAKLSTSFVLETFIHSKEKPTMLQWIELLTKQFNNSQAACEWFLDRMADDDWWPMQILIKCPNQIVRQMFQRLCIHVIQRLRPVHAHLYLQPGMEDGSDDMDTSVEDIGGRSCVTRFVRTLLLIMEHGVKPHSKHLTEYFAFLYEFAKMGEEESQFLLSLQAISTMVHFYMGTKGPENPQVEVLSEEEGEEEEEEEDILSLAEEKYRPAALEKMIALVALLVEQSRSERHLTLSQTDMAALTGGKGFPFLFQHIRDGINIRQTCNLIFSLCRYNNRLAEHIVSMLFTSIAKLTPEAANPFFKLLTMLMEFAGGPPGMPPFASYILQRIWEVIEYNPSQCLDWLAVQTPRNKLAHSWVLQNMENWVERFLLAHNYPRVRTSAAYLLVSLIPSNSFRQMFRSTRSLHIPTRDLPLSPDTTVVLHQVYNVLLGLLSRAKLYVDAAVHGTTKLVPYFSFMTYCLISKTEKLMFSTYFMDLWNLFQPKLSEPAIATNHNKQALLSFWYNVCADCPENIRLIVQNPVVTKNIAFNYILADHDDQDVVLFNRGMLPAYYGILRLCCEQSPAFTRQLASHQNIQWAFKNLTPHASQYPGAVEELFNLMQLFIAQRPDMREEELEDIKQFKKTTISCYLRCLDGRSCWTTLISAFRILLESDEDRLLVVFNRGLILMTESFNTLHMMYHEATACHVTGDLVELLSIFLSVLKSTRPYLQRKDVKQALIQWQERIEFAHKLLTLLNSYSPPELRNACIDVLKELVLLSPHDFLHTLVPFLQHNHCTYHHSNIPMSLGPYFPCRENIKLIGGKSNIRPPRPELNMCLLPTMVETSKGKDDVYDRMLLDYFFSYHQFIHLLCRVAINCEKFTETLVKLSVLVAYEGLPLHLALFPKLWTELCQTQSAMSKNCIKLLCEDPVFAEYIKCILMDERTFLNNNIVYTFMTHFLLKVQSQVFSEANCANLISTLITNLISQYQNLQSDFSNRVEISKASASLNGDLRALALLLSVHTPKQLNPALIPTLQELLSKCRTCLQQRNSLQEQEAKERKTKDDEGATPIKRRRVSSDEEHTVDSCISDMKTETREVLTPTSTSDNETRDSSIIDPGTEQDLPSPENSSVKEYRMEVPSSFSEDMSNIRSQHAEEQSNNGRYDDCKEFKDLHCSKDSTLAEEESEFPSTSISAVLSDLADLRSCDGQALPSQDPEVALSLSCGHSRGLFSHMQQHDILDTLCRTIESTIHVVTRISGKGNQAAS

O=C(CCl)N1CCC(C(O)c2ccc(F)cc2)CC1 (stereo not given)
inactive: [1] -0.0791 | [2] 0.299 | [3] 0.282 | [4] 0.453 | [5] 0.032

Source: the supplement of paper PMC11732987, “Enantioselective OTUD7B fragment discovery through chemoproteomics screening and high-throughput optimisation” (Communications Chemistry, 2025)
